Sampled rows, rich in hits. Any-hit rate of the full collection: about 5.4%.
PHOSPHO1 inh: PHOSPHO1 (human) inhibition | Q8TCT1 | recombinant PHOSPHO1, absorbance phosphatase assay | inhibition, % at 13.3 µM | actives 1.1% (n = 290,000) | AID 1565; in the data active = inhibition above about 60%
Target sequence (Q8TCT1 whole entry, looked up): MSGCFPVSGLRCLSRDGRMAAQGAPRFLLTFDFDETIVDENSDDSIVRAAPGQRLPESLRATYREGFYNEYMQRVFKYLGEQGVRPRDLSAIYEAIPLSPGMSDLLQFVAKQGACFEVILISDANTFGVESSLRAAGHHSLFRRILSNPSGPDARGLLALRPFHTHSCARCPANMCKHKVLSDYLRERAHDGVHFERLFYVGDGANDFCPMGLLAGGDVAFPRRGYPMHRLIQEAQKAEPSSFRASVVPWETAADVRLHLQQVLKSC
A3G deaminase: inhibitors of human APOBEC3G DNA deaminase | actives 0.28% (n = 330,000) | inhibition, % at 20 µM | recombinant A3G, ssDNA deamination FAM/TAMRA fluorescence | Q9HC16;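 active = inhibition of at least 40% at 20 µM, with no more than 30% in the related APOBEC3A deaminase screen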;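 note: plate controls were DMSO wells with A3G for no effect and wells lacking A3G enzyme for full effect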
rCAG binder: r(CAG) repeat RNA binding; TO-PRO-1 dye displacement fluorescence; inhibition, % at 3 µM; actives 1.3% (n = 370,000);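 active = inhibition above the plate cutoff, the mean of all test compounds on that plate plus 3 SD, cut at about 35% in these data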;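 note: 0% = DMSO alone and 100% = 100 µM mitoxantrone as full dye displacement; higher means more dye released from RNA so lower well fluorescence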
APOBEC3A inh: inhibitors of human APOBEC3A DNA deaminase | inhibition, % at 20 µM | actives 0.41% (n = 330,000) | recombinant A3A, FAM/TAMRA ssDNA deamination fluorescence | P31941;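 active = at least 40% inhibition at 20 µM here, with at most 30% in a related deaminase screen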;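 note: plate controls were A3A with DMSO for no effect and wells lacking A3A enzyme for full effect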
ALR H2O2 inh: inhibitors of human sulfhydryl oxidase ALR | P55789 | purified ALR, DTT oxidation, H2O2 HRP-luminol luminescence | inhibition, % (no concentration beside the values) | actives 3.8% (n = 290,000);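 active = mean replicate inhibition above about 79%, with every replicate also reaching it, limit read from the data; inconclusive = only one of the two criteria met; inactive = mean below limit and not every replicate reaching it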
Target sequence (P55789 whole entry, looked up): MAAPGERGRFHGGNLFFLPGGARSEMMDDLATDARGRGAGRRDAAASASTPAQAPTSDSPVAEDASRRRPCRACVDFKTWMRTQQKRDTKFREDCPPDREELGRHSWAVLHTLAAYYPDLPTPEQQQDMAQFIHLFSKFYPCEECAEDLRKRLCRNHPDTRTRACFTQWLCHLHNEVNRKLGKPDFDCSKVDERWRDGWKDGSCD
aDG glyco act: increases alpha dystroglycan glycosylation | actives 0.22% (n = 360,000) | Pro5-aDG cells, alpha-DG glycosylation AlphaScreen (IIH6); 0% Pro5, 100% B10-LARGE cell signal | activation, % at 10 µM;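 active = activation of at least 8% versus controls, or a plate z-score of at least 8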;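 note: Pro5 are CHO cells carrying HIG-tagged alpha-DG that lacks glycosylation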
* marks the source's active call; other numbers are inactive results; ? = inconclusive; · = no result shown.

SMILES	PHOSPHO1 inh	A3G deaminase	rCAG binder	APOBEC3A inh	ALR H2O2 inh	aDG glyco act
Nn1cnnc1SCC(=O)Nc1ccc(C2CCCCC2)cc1	22	-8	1	-2	10	0
CCCCNC(=S)NNC(=O)c1csc2ccccc12	62*	3	·	9	26	0
Cc1ccc(Nc2cc(C)c3ccc(O)cc3n2)cc1C	32	-3	10	2	88*	0
NNc1ccc(Cl)c(C(=O)O)c1	88*	38	0	-3	9	0
COc1ccc(NC2CCCN(C(=O)CN3C(=O)c4ccccc4C3=O)C2)cc1OC (configuration not stated)	28	-3	0	-3	98*	0
CCN1CCN(C(=S)c2ccc(Cl)c(Cl)c2)CC1	95*	10	-6	-6	9	0
CC1CCN(c2ccc3nnc(CCC(=O)N4CCN(c5ccccc5F)CC4)n3n2)CC1	37	-3	-7	-1	0	0
COC(=O)[C@]1(CNC(C)=O)CC(=O)N(C)[C@@H]1c1ccccc1	·	·	4	·	·	·
O=c1[nH]c2cc(Br)c(Br)nc2[nH]1	·	·	3	·	·	·
O=C(Nc1cccc(OC(F)(F)F)c1)[C@@H]1O[C@H](CO)[C@H](O)[C@H](O)[C@H]1O	·	·	2	·	·	0
OC(COCc1cccs1)CN1CCN(c2ccccc2Cl)CC1 (configuration not stated)	11	-3	-9	-1	0	0
OCCOCCn1c(C(CO)Nc2nc(-c3ccc(Cl)cc3)cs2)nc2ccccc21 (configuration not stated)	·	-7	8	-4	95*	1
Cc1[nH]c2ccccc2c1CC(=O)Nc1ccc(Nc2ccncc2)cc1	·	·	9	·	·	·
O=C1c2ccc(-c3ccc(F)cc3OCc3ccccc3)cc2S(=O)(=O)c2cccc(C(=O)N3CCN(c4ncc(Br)cn4)CC3)c21	·	-8	21	-2	0	0
O=C1NC(c2cccc3ccccc23)Nc2ccccc21 (configuration not stated)	·	·	3	·	·	0
C=CCN(CC#CCN(C)C(=O)c1cccn1C(=O)OC(C)(C)C)Cc1ccc(OC)cc1OC	·	·	-2	·	·	·
CCCCNC(=O)C[C@H]1C[C@@]2(C(=O)OC)C(=C[C@H](C(C)C)O[C@@H]2C2CC2)N(Cc2ccco2)C1=O	·	·	-1	·	·	·
N#Cc1c(C(F)(F)F)cc(-c2ccccc2Cl)[nH]c1=O	25	1	37*	9	·	0
CCN1CCN(c2ccc(S(=O)(=O)N3CCCCC3)cc2NC(=O)COc2ccc(Cl)cc2)CC1	·	4	-3	37	-7	1
O=C(CCc1c[nH]c2ccccc12)NCc1ccc2c(c1)OCO2	61*	-1	5	2	-15	0
Cc1oc(-c2ccccc2)nc1CS(=O)CC(=O)NC1CCCCCC1 (configuration not stated)	21	-5	1	-6	100*	0
CC(=O)OCC1(C)CN(c2ccccc2)N(C(=O)c2ccc(C(C)(C)C)cc2)C1=O (configuration not stated)	24	·	-7	·	·	0
CCC(C)(C)NC(=O)/C=C/c1ccccc1[N+](=O)[O-]	20	-1	-3	0	95*	0
COc1cccc(NC(=O)C2CCCN2C(=O)NC2CCC(C)CC2)c1 (configuration not stated)	·	·	1	·	·	·
CCc1ccccc1Nc1ccc(C(=O)O)cc1N	-2	-4	32	-4	99*	0
SMILES	PHOSPHO1 inh	A3G deaminase	rCAG binder	APOBEC3A inh	ALR H2O2 inh	aDG glyco act
O=C(COC(=O)CC1CC2CCC1C2)NCc1ccccc1 (configuration not stated)	·	-3	-4	-3	-2	0
O=C(/C=C/c1ccc(OC2CSC2)cc1)c1ccccc1	19	-2	0	2	83*	0
O=C(NCCc1c[nH]c2ccccc12)c1ccc2c(c1)ncn2C1CCCCC1	·	·	6	·	·	·
COc1cccc(C(=O)N[C@H](C(=O)N2CCC[C@H]2C(=O)NCc2ccccc2)c2ccccc2)c1	·	·	1	·	·	·
CCn1c(SCC(=O)Nc2ccc(N3CCOCC3)cc2)nnc1C1CC1	·	-3	-4	1	99*	0
CN(C)CC(=O)N[C@@H]1C[C@@H]2O[C@@H](CO)CC[C@@H]2O[C@@H]1CCc1ccc(-c2ccc(F)cc2)cc1	·	·	3	·	·	·
C/C(=N\NC(=O)CCc1ccc(S(=O)(=O)N2CCOCC2)cc1)c1ccccc1Cl	32	-12	-5	0	98*	0
CSc1ccc(-c2nc3cnccn3c2Nc2ccc3c(c2)OCO3)cc1	15	-1	·	-1	100*	0
O=C(Nc1scc(-c2ccc(F)cc2)c1C(=O)O)c1ccco1	-51	0	17	-1	88*	0
CCN(CCNC(=O)C1CCCN(Cc2nc(-c3ccc(OC)cc3)oc2C)C1)c1ccccc1 (configuration not stated)	18	-4	-7	-2	96*	1
COc1ccc(-n2c(SCC(=O)N(CC(C)C)CC(C)C)nnc2-c2ccncc2)cc1	·	·	-3	·	·	·
COc1ccc(N=c2scc(C)n2CCCN2CCCC2=O)cc1	32	-11	-4	0	100*	0
CC(=O)/C=C/c1ccc2ccccc2n1	25	-6	-3	-3	98*	0
COc1ccccc1-c1cc(C(F)(F)F)nc(S(=O)(=O)CCCC(=O)N2CCOCC2)n1	-22	0	-5	3	·	-1
O=C(O)CN1C(=O)/C(=C/c2ccsc2)SC1=S	-4	-9	2	-4	30	0
O=C(c1ccc2c(c1)C(=O)N(Cc1ccco1)C2O)N1CCOCC1 (configuration not stated)	-5	-5	3	-2	87*	0
Cc1ccc(S(=O)(=O)N2CCCC(C(=O)O)C2)s1 (configuration not stated)	-4	-6	0	-3	87*	0
COCCn1c(C)cc(C2=NNC(=Nc3ccccc3F)SC2)c1C	88*	0	15	-3	·	0
CN(C)/C=C(\C#N)C(=O)Nc1ccccc1	24	-3	-1	0	-6	0
CC(C)(C)N(Cc1cn(Cc2ccccc2)nn1)S(=O)(=O)c1ccc(N2CCCC2)cc1Br	·	·	11	·	·	·
O=C(CSC1=NCCS1)Nc1ccc(S(=O)(=O)NC2CCCCC2)cc1	-34	-5	9	0	98*	0
Nc1ccc(S(=O)(=O)c2cc(O)c3ccccc3c2O)cc1	·	·	57*	·	·	1
COc1ccc(CCN2C(=O)CC(Nc3ccc(N4CCOCC4)cc3)C2=O)cc1OC (configuration not stated)	19	-10	2	-3	99*	0
CCn1c(SCc2nc3ccccc3[nH]2)nnc1-c1cccnc1	3	-2	0	-2	0	0

Screening data from PubChem.
